Only some compounds are listed: those with a hit (about 6.7% of all), similar ones and a draw of the others.
MCF10A rerep = A quantitative high throughput screen for small molecules that induce DNA re-replication in MCF 10a normal breast cells; hit rate 2.9% among 350,000; Potency, µM (titrated, usually from 46.1 µM), without a hit: at the highest dose activity, positive = re-replication, hits mostly activators; MCF 10A DNA re-replication, Hoechst nuclear intensity, 48 h; further: % of control where 0% means no effect; nearly all actives have a fitted effect of over 50% in size
KB-3-1 cytotox = qHTS assay for MDR1-selective chemotherapeutics: Primary screen using the parental adenocarcinoma cell KB-3-1 | KB-3-1 viability, CellTiter-Glo ATP luminescence, 72 h | Potency, µM (highest dose often 46.1 µM), hits mostly cytotoxic | hit rate 1.4% among 400,000 | AID 1347075, 2019; further: on the % scale 0 is the no-effect control and ±100 the full control effect; nearly all actives have a fitted effect of over 60% in size
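Here the drug-naive KB-3-1 line serves as comparator for MDR sub-line selectivity; cells received compound titrations, 72 h at 37 °C, then CellTiter-Glo readout.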
SW480 rerep = A quantitative high throughput screen for small molecules that induce DNA re-replication in SW480 colon adenocarcinoma cells; SW480 DNA re-replication, Hoechst DNA content imaging, 48 h; Potency, µM (series often up to 46.1 µM), inactives show at the top dose re-replication activation, actives largely listed as activators; hit rate 1.8% among 340,000; AID 624297, 2012; further: % of control where 0% means no effect; nearly all actives have a fitted effect of over 55% in size
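Image-based DNA-content assay: after two days of treatment, nuclei were labelled with the DNA dye Hoechst and imaged, and hits were compounds raising the count of nuclei showing high fluorescence intensity.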
PINK1 modulator = A Quantitative High throughput Screen to Identify Chemical Modulators of PINK1 Expression; PINK1 immunofluorescence, high-content cytometry, 24 h; Potency, µM (titrated, usually from 76.6 µM), without a hit: top-dose activation (PINK1 increase), actives largely listed as activators; hit rate 0.2% among 410,000; AID 624263, 2012; active means well fitted activation curve with a large enough effect; inconclusive means small, poorly fitted or top-dose-only effect; cell line not stated here; further: % of control where 0% means no effect; nearly all actives have a fitted effect of over 65% in size
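Decision-based qHTS: stable cells, 24 h exposure to five compound concentrations, CCCP as control. Fixed cells stained for PINK1 plus nuclear, mitochondrial and cell markers, cytometer read.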
KB-V1 MDR tox = qHTS assay for MDR1-selective chemotherapeutics: Primary screen using the drug-selected MDR subline cells KB-V1; KB-V1 MDR cells viability, CellTiter-Glo, 72 h; Potency, µM (titrated, usually from 46.1 µM), most hits filed as cytotoxic; hit rate 3.4% among 400,000; AID 1347076, 2019; further: on the % scale 0 is the no-effect control and ±100 the full control effect; nearly all actives have a fitted effect of over 60% in size
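Cytotoxicity via CellTiter-Glo luminescence after 72 h compound exposure at 37 degrees C. Cells: drug-selected KB-V1 line, DMEM phenol-red free plus 10% FBS. Compounds tested at multiple concentrations; normalized data fitted to concentration-effect curves.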
Active calls of the source: *; i = inactive; ? = inconclusive; / = no result shown; [ ] = dose if it differs, or a comment. Unless noted, the call rests on the fitted dose curve; in most records, active means well fitted curve in the direction sought with a large enough effect; inconclusive means small, poorly fitted or top-dose-only effect, or another doubt; inactive means no such curve, though single readings can be large; an effect the other way counts as inactive or inconclusive. Potency means the concentration at half of the fitted maximal effect.

SMILES | MCF10A rerep | KB-3-1 cytotox | SW480 rerep | PINK1 modulator | KB-V1 MDR tox
CC[N+]1=C(C)C(C)(C)c2cc(C)ccc21 | ? | ? | 1% | 22µM* | i
CC(C)N(Cc1ccccc1)C(=O)c1nc(-c2ccc(Cl)cc2)n2c1CCCCC2 | / | i | / | ? | 16µM*
COc1ccc(-c2cc(-c3ccccc3O)[nH]n2)cc1 | ? | i | 0% | -1% | i
CCCCN(C=O)c1c(CC)nc2ccc(C(=O)N(C)Cc3ccco3)cn12 | / | i | / | 2% | i
COc1ccc(C(=O)n2c(-c3ccco3)nc3ccccc32)cc1 | 8.9µM* | ? | 18µM* | 4% | ?
CNc1ccc(Br)cc(C(=O)/C=C/c2cc(OC)ccc2OC)c1=O | ? | ? | ? | -1% | 18µM*
Cc1cccc(-c2n[nH]c(=S)n2C)c1 | -1% | ? | -5% | 0% | 21µM*
O=C(c1ccccc1NS(=O)(=O)c1ccc2c(c1)OCCO2)N1CCOCC1 | 6.5µM* | i | 12µM* | 1%[38.3 µM] | i
CCCC(CCC)C(=O)Nc1cc(-c2cn3cccnc3n2)ccc1OC | / | / | / | 1% | /
COc1ccc(N(CC(=O)Nc2cccc3ccccc23)S(C)(=O)=O)cc1 | ? | i | -39% | -1% | i
O=C(NCc1ccc2c(c1)OCO2)C1CC(c2ccccc2O)=NO1 (configuration not stated) | ? | i | -3% | / | i
CC(=O)Nc1ccc2nc(-c3ccncc3)[nH]c2c1 | -3% | i | -11% | 1% | i
COc1ccc(C(C(=O)NC2CCCC2)N(C(=O)c2snc(-c3ccc(F)cc3)c2N)c2ccc(F)cc2)cc1 (configuration not stated) | ? | ? | 16µM* | 16µM* | ?
CSc1ccccc1NC(=O)Nc1ccc(F)c(Cl)c1 | ? | i | -1% | ? | 21µM*
COc1ccc(S(=O)(=O)N2CCOC2CNC(=O)C(=O)NCCc2ccc(OC)c(OC)c2)cc1 (configuration not stated) | 10% | ? | 12% | -1% | 18µM*
Cn1nnnc1Sc1ncnc2scc(-c3ccc(C#N)cc3)c12 | ? | ? | 2% | -1% | ?
COc1cc(C(=O)Nc2ccc3c(c2)N(C(=O)CCN(C)C)c2ccccc2CC3)cc(OC)c1OC | 13µM* | i | ? | 5% | ?
COc1ccc(C(C(=O)NC2CCCCC2)N(C(=O)CCl)c2ccc(Cl)cc2)cc1 (configuration not stated) | ? | 5.8µM* | ? | -2% | ?
CC(=O)c1cccc(-c2ccnc3c2CC(C(=O)Nc2ccc(Cl)c(C(F)(F)F)c2)O3)c1 (configuration not stated) | / | i | / | 16% | i
COCCn1c(C)cc(C(=O)CSc2nncn2-c2ccccc2)c1C | 1% | i | 0% | 8%[38.3 µM] | 10µM*
CC1(C)CC(=O)C=C(c2cccc(OC(=O)c3ccc(Br)cc3)c2)C1=O | / | i | / | 0% | i
CC1(C)S/C(=N/N=C/c2cccs2)NC1=O | 3% | i | 0% | -2% | i
CN(C)/C=N/C(=S)Nc1ccc(Cl)cc1Cl | ? | i | 21µM* | 1% | i
O=C(c1cc(Br)c(Br)s1)N1CCc2ccccc2C1 | 9% | i | -6% | 16% | i
Cn1c(NCc2cccnc2)nc2cc(-c3ccc(C(=O)N4CCOCC4)cc3)sc2c1=O | / | i | / | 2% | i
SMILES | MCF10A rerep | KB-3-1 cytotox | SW480 rerep | PINK1 modulator | KB-V1 MDR tox
CO/N=C/c1ccc(Sc2ccc(C)cc2)c([N+](=O)[O-])c1 | ? | i | -3% | 8% | i
CO/N=C\CC(=O)Nc1ccc(Oc2ccccc2)cc1 | ? | 8.2µM* | 5.2µM* | 6% | ?
COc1cccc(/C=N/NC(=O)c2oc3nc(-c4ccccc4)cc(-c4ccco4)c3c2N)c1 | ? | i | ? | 1% | i
C=CCn1c(SCC(=O)NC2CC2)nnc1-c1cccc(OC)c1 | 1% | i | -4% | -1% | i
COc1ccc(/C=C/c2sc3ccccc3[n+]2CCCCI)cc1OC | / | ? | / | 0% | ?
CC(=O)N(C)c1ccc(/C=C2\C=Cc3ccccc32)cc1 | / | i | / | 0% | i
CCN(CC)C(=O)C1CCCc2c1[nH]c1ccc(Cl)cc21 (configuration not stated) | -7% | 6.5µM* | -8% | 2% | i
COc1cccc(/C=C/C(=O)NNC(=O)CCN2CCN(Cc3ccccc3)CC2)c1 | ? | 23µM* | 3.7µM* | 4% | i
COc1ccc(COC(=O)c2ccc(S(=O)(=O)N3CCC(C)CC3)cc2)cc1 | 16µM* | ? | -7% | 8% | i
CCn1cc(CN2CCC(C(=O)Nc3cccc(-c4cccc(F)c4)c3)CC2)cn1 | 0% | / | 2% | 1% | /
Cc1nccn1CC(O)Cn1c2ccccc2c2ccccc21 (configuration not stated) | 21µM* | i | -11% | -1% | i
C=CCc1c(O)c(CC)cc2c(C)cc(=O)oc12 | 4% | i | 12µM* | 2% | i
C=CCn1c(=NC(=O)c2ccc(S(=O)(=O)N3CCc4ccccc4C3)cc2)sc2cc(S(N)(=O)=O)ccc21 | 9.2µM* | i | ? | 0% | ?
COCCCNc1cc(C)nc2ccccc12 | -8% | i | 3%[9.22 µM] | 0% | i
CCc1nn2c(=O)cc(COC(=O)CNC(=O)COc3ccc(C)cc3)nc2s1 | / | i | / | 2% | i
CCn1c(=O)c2cc(C(=O)N(C)CC(OC)OC)sc2c2ccccc21 | -3% | i | -9% | 1% | i
CN(C)C=Nc1c(Br)cc(Br)c2nonc12 | -1% | i | -3% | 11µM* | i
CCOC(=O)C1=C(C)NC(C)=C(C(=O)OCC)C1/C=C/c1ccccc1 | ? | i | ? | 10%[38.3 µM] | i
O=C(Nc1ccc2nc(C(F)(F)F)[nH]c2c1)[C@@H]1O[C@H](CO)[C@@H](O)[C@H]1O | / | i | / | 0% | i
CCN(CC)CC(=O)Nc1ccc(-c2nc3cc(NC(=O)CN(CC)CC)ccc3o2)cc1 | -1% | ? | -3% | 4% | 18µM*
O=C(NC1CCCCC1)C(c1cccnc1)N(C(=O)CCl)c1cccc(Cl)c1 (configuration not stated) | 13µM* | 23µM* | 4.1µM* | -4% | 21µM*
CC1CCCCC1NC(=O)COC(=O)c1c2c(nc3ccccc13)/C(=C\c1ccco1)CC2 (configuration not stated) | 18µM* | i | ? | 3% | i

Assay outcomes (PubChem BioAssay)
